The full data set covers some 7,900 targets. This sample favours those with a hit. About 0.6% of all pairs of compound and target were hits.
Tests used:
Assay in all cases: log2 fold change, soluble protein after heating vs DMSO (PISA); higher = thermal stabilisation; K562 cells, 10 uM, 30 min; active = over 0.2 and 3.5 SD of the protein, either way, in both replicates (recomputed)
[1] = compound: CC1=C(C=C(C=C1)NC(=O)C2=CC(=CC=C2)C(C)(C)C#N)NC3=CC4=C(C=C3)N=CN(C4=O)C
Procedure, shortened: (§1)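 Soluble protein was defined as the supernatant after 21,000xg for 90 min. It came from K562 cells at 2×10^6 cells/mL given 10 μM compound for 30 min, heated in aliquots for 3 min across 48°C-58°C, pooled, and extracted in PBS with 0.5% NP-40 at 4°C, and was quantified by TMTpro 16plex LC-MS/MS with equalised channel sums. Thermal stability against control samples, from duplicates, is reported as log2 fold change.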

[2] = compound: CC1=C(C=C(C=C1)NC(=O)C2=CC(=CC=C2)N(C)C)NC(=O)C3=CC=C(C=C3)O
Procedure, shortened: as §1

[3] = compound: CC1=CC=C(C=C1)SC2=C3C=C(SC3=CN=C2)C(=O)N
Procedure, shortened: as §1

[4] = compound: CC1=NC(=CC=C1)C2=C(N=C(N2)C(C)(C)C)C3=CC4=NC=CN=C4C=C3
Procedure, shortened: as §1

Nexturastat A = compound: CCCCN(Cc1ccc(C(=O)NO)cc1)C(=O)Nc1ccccc1 [Nexturastat A]
Procedure, shortened: as §1

vemurafenib = compound: CCCS(=O)(=O)Nc1ccc(F)c(C(=O)c2c[nH]c3ncc(-c4ccc(Cl)cc4)cc23)c1F [vemurafenib]
Procedure, shortened: as §1

[5] = compound: CCCS(=O)(=O)Nc1ccc(F)c(C(=O)c2c[nH]c3ncc(Cl)cc23)c1F
Procedure, shortened: as §1

[6] = compound: CCCc1cc(C)[nH]c(=O)c1CNC(=O)c1cc(-c2ccnc(N3CCN(C)CC3)c2)cc2c1cnn2C(C)C
Procedure, shortened: as §1

givinostat = compound: CCN(CC)Cc1ccc2cc(COC(=O)Nc3ccc(C(=O)NO)cc3)ccc2c1 [givinostat]
Procedure, shortened: as §1

barasertib = compound: CCN(CCCOc1ccc2c(Nc3cc(CC(=O)Nc4cccc(F)c4)[nH]n3)ncnc2c1)CCOP(=O)(O)O [barasertib]
Procedure, shortened: as §1

Measured: log2 fold change

SUMO1 (UniProt P63165)
Chain of UniProt P63165 (P63165 whole entry, looked up): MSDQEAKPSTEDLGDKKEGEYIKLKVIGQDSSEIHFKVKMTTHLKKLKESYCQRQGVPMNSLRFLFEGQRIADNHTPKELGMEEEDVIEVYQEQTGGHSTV
active: [5] 0.657
inactive: [1] -0.064 | [2] -0.045 | [3] 0.4 | [4] 0.024 | Nexturastat A -0.142 | vemurafenib -0.051 | [6] -0.071 | givinostat -0.172 | barasertib -0.055

SNX12 isoform 1 (UniProt Q9UMY4)
Chain of UniProt Q9UMY4 (Q9UMY4 whole entry, looked up): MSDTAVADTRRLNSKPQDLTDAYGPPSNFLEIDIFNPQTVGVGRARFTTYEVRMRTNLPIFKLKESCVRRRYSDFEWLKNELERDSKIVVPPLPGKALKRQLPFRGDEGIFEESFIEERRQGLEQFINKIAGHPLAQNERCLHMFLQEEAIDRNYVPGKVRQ
inactive: [1] -0.021 | [2] -0.006 | [3] 0.032 | [4] 0.024 | Nexturastat A -0.082 | vemurafenib 0.054 | [5] 0.059 | [6] 0.008 | givinostat 0.004 | barasertib 0.062

TCOF1 isoform 4 (UniProt Q13428)
inactive: [1] -0.03 | [2] 0.015 | [3] -0.028 | [4] -0.019 | Nexturastat A -0.001 | vemurafenib -0.029 | [5] -0.012 | [6] -0.004 | givinostat 0.056 | barasertib 0.006

TBC1D5 isoform 2 (UniProt Q92609)
inactive: [1] -0.051 | [2] -0.048 | [3] -0.013 | [4] 0.018 | Nexturastat A 0.01 | vemurafenib 0.048 | [5] 0.112 | [6] -0.033 | givinostat 0.049 | barasertib 0.022

SNUPN (UniProt O95149)
inactive: [1] -0.078 | [2] 0.052 | [3] 0.013 | [4] 0.026 | Nexturastat A -0.037 | vemurafenib -0.024 | [5] -0.065 | [6] 0.013 | givinostat -0.017 | barasertib 0.024

TM9SF2 (UniProt Q99805)
Chain of UniProt Q99805 (Q99805 whole entry, looked up): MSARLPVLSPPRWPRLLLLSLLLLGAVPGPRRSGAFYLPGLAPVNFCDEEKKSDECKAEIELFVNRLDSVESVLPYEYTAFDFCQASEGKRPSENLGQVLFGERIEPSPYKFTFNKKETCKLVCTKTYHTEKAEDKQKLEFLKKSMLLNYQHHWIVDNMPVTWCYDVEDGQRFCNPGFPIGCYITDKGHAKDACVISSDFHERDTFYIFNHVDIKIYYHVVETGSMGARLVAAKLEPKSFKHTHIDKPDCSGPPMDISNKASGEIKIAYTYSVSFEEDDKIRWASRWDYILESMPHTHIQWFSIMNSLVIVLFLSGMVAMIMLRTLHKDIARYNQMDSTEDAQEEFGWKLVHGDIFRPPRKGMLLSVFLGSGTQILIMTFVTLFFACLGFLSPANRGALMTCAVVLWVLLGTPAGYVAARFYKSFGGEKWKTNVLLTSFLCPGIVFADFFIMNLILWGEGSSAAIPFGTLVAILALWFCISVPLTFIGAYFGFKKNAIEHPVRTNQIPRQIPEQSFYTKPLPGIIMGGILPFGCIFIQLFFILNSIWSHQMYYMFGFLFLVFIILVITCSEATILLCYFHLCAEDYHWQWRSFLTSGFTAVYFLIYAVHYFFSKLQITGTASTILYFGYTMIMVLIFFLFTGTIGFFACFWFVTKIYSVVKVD
inactive: [1] 0.056 | [2] -0.009 | [3] -0.005 | [4] -0.001 | Nexturastat A -0.039 | vemurafenib -0.03 | [5] 0.018 | [6] -0.004 | givinostat -0.019 | barasertib 0.035

SLC27A2 (UniProt O14975)
inactive: [1] 0.099 | [2] -0.042 | [3] -0.032 | [4] -0.032 | Nexturastat A -0.013 | vemurafenib 0.029 | [5] 0.073 | [6] 0.008 | givinostat -0.004 | barasertib 0

STAT6 (UniProt P42226)
inactive: [1] -0.092 | [2] -0.111 | [3] 0.053 | [4] 0.015 | Nexturastat A 0.044 | vemurafenib 0.058 | [5] 0.082 | [6] -0.012 | givinostat 0.078 | barasertib 0.001

SLC35F6 (UniProt Q8N357)
Chain of UniProt Q8N357 (Q8N357 whole entry, looked up): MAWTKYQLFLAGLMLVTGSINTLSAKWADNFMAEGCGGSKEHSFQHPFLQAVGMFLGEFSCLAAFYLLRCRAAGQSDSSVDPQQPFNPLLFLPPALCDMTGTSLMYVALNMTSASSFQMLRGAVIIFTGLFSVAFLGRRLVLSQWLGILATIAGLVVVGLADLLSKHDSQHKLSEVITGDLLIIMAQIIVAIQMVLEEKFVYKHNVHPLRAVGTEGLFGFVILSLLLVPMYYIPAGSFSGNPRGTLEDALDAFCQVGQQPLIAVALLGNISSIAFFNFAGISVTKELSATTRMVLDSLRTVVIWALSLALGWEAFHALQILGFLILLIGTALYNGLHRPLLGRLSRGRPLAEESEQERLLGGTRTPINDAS
inactive: [1] -0.041 | [2] -0.166 | [3] 0.001 | Nexturastat A -0.065 | vemurafenib -0.168 | [5] -0.055 | [6] -0.066 | givinostat 0.129 | barasertib 0.045

TACC2 (UniProt O95359)
active: givinostat -0.284
inactive: [1] -0.015 | [2] -0.058 | [3] 0.16 | vemurafenib 0.032 | [5] -0.054 | [6] -0.085 | barasertib 0.012

TM7SF3 (UniProt Q9NS93)
Chain of UniProt Q9NS93 (Q9NS93 whole entry, looked up): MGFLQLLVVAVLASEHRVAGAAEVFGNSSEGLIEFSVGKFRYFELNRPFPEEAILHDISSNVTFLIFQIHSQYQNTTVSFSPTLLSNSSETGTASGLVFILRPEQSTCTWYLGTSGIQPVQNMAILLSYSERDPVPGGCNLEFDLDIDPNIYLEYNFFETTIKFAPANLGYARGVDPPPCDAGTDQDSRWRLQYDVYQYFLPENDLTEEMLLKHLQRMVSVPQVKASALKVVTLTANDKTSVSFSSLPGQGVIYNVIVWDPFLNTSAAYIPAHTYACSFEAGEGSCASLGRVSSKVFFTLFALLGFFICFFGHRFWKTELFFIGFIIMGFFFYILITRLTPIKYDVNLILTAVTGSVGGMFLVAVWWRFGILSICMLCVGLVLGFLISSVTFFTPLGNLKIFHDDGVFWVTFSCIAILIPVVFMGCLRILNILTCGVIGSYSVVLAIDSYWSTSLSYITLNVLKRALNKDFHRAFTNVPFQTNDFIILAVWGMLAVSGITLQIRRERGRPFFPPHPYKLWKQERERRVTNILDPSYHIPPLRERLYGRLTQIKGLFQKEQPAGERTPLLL
inactive: [1] -0.033 | [2] -0.054 | [3] 0.005 | [4] 0.017 | [5] -0.019 | [6] -0.027 | givinostat 0.06 | barasertib 0.045

SP1 (UniProt P08047)
inactive: [1] 0.023 | [2] -0.068 | [3] -0.067 | [4] -0.033 | Nexturastat A 0.034 | vemurafenib -0.017 | [5] -0.069 | [6] -0.018 | givinostat -0.114 | barasertib 0.011

TK1 (UniProt K7ERV3)
inactive: [1] -0.185 | [2] -0.055 | [3] -0.273 | Nexturastat A -0.178 | vemurafenib -0.077 | [5] -0.009 | [6] -0.149 | barasertib 0.088

STEAP3 isoform 2 (UniProt Q658P3)
Chain of UniProt Q658P3 (Q658P3 whole entry, looked up): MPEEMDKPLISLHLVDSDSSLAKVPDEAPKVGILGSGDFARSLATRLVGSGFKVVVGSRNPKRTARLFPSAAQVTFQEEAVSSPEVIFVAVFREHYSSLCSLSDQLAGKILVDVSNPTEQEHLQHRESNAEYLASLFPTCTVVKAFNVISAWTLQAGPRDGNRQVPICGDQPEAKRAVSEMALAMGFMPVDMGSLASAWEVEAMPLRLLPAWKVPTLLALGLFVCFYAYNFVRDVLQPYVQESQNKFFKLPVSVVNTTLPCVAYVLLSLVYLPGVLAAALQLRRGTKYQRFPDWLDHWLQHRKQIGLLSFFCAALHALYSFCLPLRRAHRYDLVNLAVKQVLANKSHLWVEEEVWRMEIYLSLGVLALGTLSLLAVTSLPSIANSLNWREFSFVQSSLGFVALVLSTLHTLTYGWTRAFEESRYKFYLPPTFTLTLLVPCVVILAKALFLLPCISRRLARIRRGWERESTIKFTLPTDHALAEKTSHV
inactive: [1] -0.009 | [2] 0.015 | [3] 0.008 | [4] -0.003 | Nexturastat A -0.05 | vemurafenib -0.027 | [5] 0.007 | [6] -0.025 | givinostat 0.005 | barasertib -0.004

SNX15 (UniProt Q9NRS6)
Chain of UniProt Q9NRS6 (Q9NRS6 whole entry, looked up): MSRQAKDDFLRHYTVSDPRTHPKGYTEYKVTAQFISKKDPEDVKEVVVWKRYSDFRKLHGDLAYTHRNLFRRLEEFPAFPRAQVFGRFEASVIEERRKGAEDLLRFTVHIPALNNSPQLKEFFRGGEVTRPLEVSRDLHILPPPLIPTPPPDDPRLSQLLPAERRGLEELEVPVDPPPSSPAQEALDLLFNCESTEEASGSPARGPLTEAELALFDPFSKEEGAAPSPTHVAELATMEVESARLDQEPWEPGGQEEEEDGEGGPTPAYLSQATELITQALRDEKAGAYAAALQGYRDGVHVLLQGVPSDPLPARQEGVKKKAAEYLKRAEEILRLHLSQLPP
inactive: [1] -0.25 | [2] -0.009 | [3] -0.015 | [4] -0.089 | vemurafenib -0.122 | [5] -0.021 | [6] 0.061 | barasertib 0.012

SUCLA2 (UniProt Q9P2R7)
inactive: [1] -0.038 | [2] -0.018 | [3] 0.003 | [4] 0.06 | Nexturastat A -0.083 | vemurafenib 0.047 | [5] 0.008 | [6] -0.02 | givinostat -0.003 | barasertib 0.064

SYF2 (UniProt O95926)
Chain of UniProt O95926 (O95926 whole entry, looked up): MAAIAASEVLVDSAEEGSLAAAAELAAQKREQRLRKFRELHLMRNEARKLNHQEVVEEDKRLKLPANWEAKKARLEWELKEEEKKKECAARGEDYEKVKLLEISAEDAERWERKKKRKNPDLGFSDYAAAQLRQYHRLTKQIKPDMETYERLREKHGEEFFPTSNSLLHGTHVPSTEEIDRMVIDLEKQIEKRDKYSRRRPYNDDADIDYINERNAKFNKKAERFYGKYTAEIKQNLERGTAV
inactive: [1] 0.03 | [2] 0.049 | [3] -0.063 | [4] -0.133 | Nexturastat A -0.015 | vemurafenib -0.071 | [5] -0.134 | [6] -0.008 | givinostat 0.031 | barasertib -0.083

SOX5 (UniProt P35711)
inactive: [1] -0.125 | [2] 0.004 | [3] -0.144 | [4] 0.02 | vemurafenib -0.05 | [5] -0.063 | [6] 0.042 | givinostat 0.013 | barasertib -0.119

SRFBP1 (UniProt Q8NEF9)
Chain of UniProt Q8NEF9 (Q8NEF9 whole entry, looked up): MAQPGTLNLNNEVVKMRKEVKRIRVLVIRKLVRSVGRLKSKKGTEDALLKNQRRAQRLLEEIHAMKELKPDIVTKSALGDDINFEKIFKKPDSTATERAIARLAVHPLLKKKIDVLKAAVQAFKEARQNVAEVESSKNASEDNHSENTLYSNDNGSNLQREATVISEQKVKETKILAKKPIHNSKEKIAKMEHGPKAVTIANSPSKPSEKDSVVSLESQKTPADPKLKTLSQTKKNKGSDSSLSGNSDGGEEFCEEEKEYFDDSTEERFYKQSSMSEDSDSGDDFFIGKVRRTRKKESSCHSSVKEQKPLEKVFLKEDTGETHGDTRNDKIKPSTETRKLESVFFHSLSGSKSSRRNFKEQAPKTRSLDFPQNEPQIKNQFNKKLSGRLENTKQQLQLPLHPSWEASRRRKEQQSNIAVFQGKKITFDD
inactive: [1] 0.008 | [2] -0.019 | [3] -0.127 | [4] -0.025 | Nexturastat A 0.111 | [5] -0.012 | [6] -0.012 | givinostat -0.061 | barasertib -0.045

SYNE2 isoform 2 (UniProt Q8WXH0)
inactive: [1] -0.084 | [2] 0.014 | [3] 0.064 | [4] -0.131 | vemurafenib -0.04 | [5] 0 | [6] -0.171 | givinostat 0.43 | barasertib 0.079

TMBIM1 (UniProt Q969X1)
inactive: [1] 0.113 | [2] -0.055 | [3] 0.09 | Nexturastat A -0.02 | vemurafenib -0.132 | [5] 0.185 | [6] -0.134 | givinostat 0.004 | barasertib -0.057

THYN1 (UniProt Q9P016)
Chain of UniProt Q9P016 (Q9P016 whole entry, looked up): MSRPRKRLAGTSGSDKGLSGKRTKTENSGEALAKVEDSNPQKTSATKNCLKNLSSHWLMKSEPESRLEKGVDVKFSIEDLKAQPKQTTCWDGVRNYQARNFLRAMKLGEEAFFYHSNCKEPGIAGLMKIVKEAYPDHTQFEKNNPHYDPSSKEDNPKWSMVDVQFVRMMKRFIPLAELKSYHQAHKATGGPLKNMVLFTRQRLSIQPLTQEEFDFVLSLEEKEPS
inactive: [1] 0.008 | [2] 0.013 | [3] 0.003 | [4] 0.056 | Nexturastat A -0.022 | vemurafenib -0.004 | [5] -0.004 | [6] 0.003 | givinostat -0.135 | barasertib 0.008

STARD3NL (UniProt O95772)
Chain of UniProt O95772 (O95772 whole entry, looked up): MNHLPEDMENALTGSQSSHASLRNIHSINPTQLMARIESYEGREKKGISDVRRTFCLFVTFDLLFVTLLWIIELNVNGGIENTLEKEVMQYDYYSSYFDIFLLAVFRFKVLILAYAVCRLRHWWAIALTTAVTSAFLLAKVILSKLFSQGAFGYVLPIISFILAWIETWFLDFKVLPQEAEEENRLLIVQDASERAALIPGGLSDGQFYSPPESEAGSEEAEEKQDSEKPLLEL
inactive: [1] 0.01 | [2] -0.002 | [3] 0.056 | [4] 0.076 | Nexturastat A -0.12 | vemurafenib 0.02 | [5] 0.048 | [6] -0.021 | givinostat 0.009 | barasertib -0.027

SNRNP27 (UniProt Q8WVK2)
Chain of UniProt Q8WVK2 (Q8WVK2 whole entry, looked up): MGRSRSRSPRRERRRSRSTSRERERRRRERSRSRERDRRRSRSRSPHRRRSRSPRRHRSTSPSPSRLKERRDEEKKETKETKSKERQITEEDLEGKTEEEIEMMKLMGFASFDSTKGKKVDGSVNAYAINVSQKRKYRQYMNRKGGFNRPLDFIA
inactive: [1] -0.015 | [2] -0.006 | [3] -0.008 | [4] 0.007 | Nexturastat A -0.02 | vemurafenib -0.031 | [5] -0.021 | [6] -0.361 | givinostat -0.032 | barasertib -0.039

STK25 (UniProt O00506)
Chain of UniProt O00506 (O00506 whole entry, looked up): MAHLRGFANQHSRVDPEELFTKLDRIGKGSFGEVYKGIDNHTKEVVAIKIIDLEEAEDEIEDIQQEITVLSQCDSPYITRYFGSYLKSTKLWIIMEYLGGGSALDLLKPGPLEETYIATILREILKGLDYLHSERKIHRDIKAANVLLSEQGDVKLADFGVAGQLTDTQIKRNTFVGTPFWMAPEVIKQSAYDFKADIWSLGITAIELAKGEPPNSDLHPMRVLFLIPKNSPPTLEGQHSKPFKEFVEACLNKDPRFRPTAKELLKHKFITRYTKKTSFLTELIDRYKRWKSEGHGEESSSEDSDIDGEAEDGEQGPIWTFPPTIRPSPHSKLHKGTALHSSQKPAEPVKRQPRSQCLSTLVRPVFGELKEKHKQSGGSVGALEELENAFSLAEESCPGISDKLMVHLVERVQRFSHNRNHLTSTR
inactive: [1] -0.102 | [2] 0.014 | [3] -0.011 | [4] 0.029 | Nexturastat A -0.006 | vemurafenib -0.021 | [5] 0.011 | [6] -0.052 | givinostat 0.056 | barasertib 0.025

SMIM20 isoform 2 (UniProt Q8N5G0)
inactive: [1] 0.01 | [2] 0.008 | [3] -0.052 | Nexturastat A 0.006 | vemurafenib 0.148 | [5] -0.059 | [6] -0.024 | givinostat -0.102 | barasertib -0.026

ST6GAL1 (UniProt P15907)
Chain of UniProt P15907 (P15907 whole entry, looked up): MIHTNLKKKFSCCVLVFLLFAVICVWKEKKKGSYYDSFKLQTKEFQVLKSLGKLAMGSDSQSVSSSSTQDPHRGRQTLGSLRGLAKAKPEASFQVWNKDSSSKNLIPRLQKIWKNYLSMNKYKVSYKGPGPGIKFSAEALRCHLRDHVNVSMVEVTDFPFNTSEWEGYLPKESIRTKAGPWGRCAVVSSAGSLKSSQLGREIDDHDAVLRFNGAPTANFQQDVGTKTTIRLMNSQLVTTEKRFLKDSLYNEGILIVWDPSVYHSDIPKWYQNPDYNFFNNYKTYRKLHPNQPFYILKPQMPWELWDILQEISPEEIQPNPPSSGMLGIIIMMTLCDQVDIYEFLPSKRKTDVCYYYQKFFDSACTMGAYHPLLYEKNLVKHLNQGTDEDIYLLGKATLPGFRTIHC
inactive: [1] 0.025 | [2] -0.032 | [3] -0.028 | [4] -0.064 | Nexturastat A -0.031 | vemurafenib -0.1 | [5] -0.069 | [6] 0.047 | givinostat -0.005 | barasertib -0.014

TIMM21 (UniProt Q9BVV7)
inactive: [1] 0.014 | [2] 0.008 | [3] 0.035 | [4] 0.058 | Nexturastat A -0.121 | vemurafenib 0.032 | [5] 0.067 | [6] -0.005 | givinostat 0.005 | barasertib 0.034
